Our source for the inhibition values is PubChem BioAssay AID862 (The Scripps Research Institute Molecular Screening Center, 2007).

The structures appear in SMILES notation. Hit rate of the full screen: of about 190,000 compounds, about 1,700 (0.89%) were called active.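 The calls were made as follows: active = inhibition above the mean inhibition across all screened compounds plus 3 SD (cut at about 44% in these data); inactive = the rest.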 The sample as a whole holds a higher share of actives than the screen did.

This assay can be described thus: IL-6 driven STAT3 reporter inhibitors, primary screen, U3A cells, luciferase, luminescence, MLSCN library (AID 862).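 Also: 0% = DMSO only wells and 100% = 100 µM nifuroxazide control wells.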 The settings on record: IL-6 STAT3-luciferase reporter, at 5.5 µM, hits give high values, host cell line lacks STAT1. (In general: Reporter assays use an easily measured gene product as a stand-in for the process of interest.)
By inhibition is commonly meant the drop in the measured response relative to a control, in per cent. In the case of `CCCCCc1ccc(-c2ccc(C(=O)O)cc2)nc1`, the inhibition is 52.6% (active).

Take `Fc1cccc2ncnc(OCc3ccccc3)c12`: the inhibition is 4.2% (inactive).

Take `COc1cc(NC(=O)CN(C)S(=O)(=O)c2ccc3nc(C)sc3c2)cc(OC)c1`: the inhibition is 0.9% (inactive).

Regarding `O=C(Nc1ccc2c(c1)OCCO2)c1ccc(Cl)c(S(=O)(=O)N2CCCCC2)c1`, the inhibition was 25.5% (inactive).

As to `CC(C)C(=O)Nc1ccc2c3c(cccc13)CC2`, the inhibition is 1.8% (inactive).

Take `COC(=O)c1c(NC(=O)CCCC(=O)O)sc2c1CCCCC2`: the inhibition was 22.2% (inactive).

Consider `O=C1CCCc2c1nc(-c1cccc(Cl)c1)n2O`, for which the inhibition was -13.1% (inactive).

On to `Cc1cc(C(=O)COc2ccccc2[N+](=O)[O-])c(C)n1-c1cccc(S(=O)(=O)N2CCOCC2)c1`, for which the inhibition is -4.1% (inactive).

As to `Nc1ccc(-c2nnc(-c3ccc(-c4ccccc4)cc3)o2)cc1`, the inhibition is -2.7% (inactive).

In the case of `Cc1nc2ccccc2cc1OCc1ccc(F)cc1`, the inhibition is 73% (active).

As to `Cc1cc(=O)[nH]c(N/N=C/c2c(C)nn(-c3ccccc3Cl)c2Cl)n1`, the inhibition was 7.1% (inactive).

As for `CCN1/C(=C\c2ccc3ccccc3[n+]2CC)Sc2cc(C)ccc21`, the inhibition was 84.8% (active).

With `O=C(Nc1ccn(Cc2ccc(F)cc2)n1)c1ccncc1`, the inhibition was 22.9% (inactive).

As for `Cc1ccc(Cl)cc1NC(=O)C1CCN(S(C)(=O)=O)CC1`, the inhibition was -0.1% (inactive).

In the case of `CCc1cc(-c2n[nH]c(=S)n2CC(C)C)cs1`, the inhibition was 5% (inactive).

On to `COc1ccc(C(=O)Nc2ccc(CN3CCOCC3)cc2)cc1`, for which the inhibition is -2.1% (inactive).

With `CCC(=O)OCCNc1nc(-c2ccccc2)nc2ccccc12`, the inhibition was 1.5% (inactive).

On to `O=C(NCc1ccccc1Cl)C1CCN(S(=O)(=O)N2CCOCC2)CC1`, for which the inhibition is 2.3% (inactive).

For the compound `CC(C)(C)c1ccc(Oc2ccc(N)cc2)cc1`, the inhibition is 76.2% (active).

Consider `CC(OC(=O)c1ccc2ccccc2n1)C(=O)c1ccccc1` (stereo unspecified), for which the inhibition is -6.4% (inactive).

Turning to `CC1CC(C)CN(CCC(=O)Nc2ccc3c(c2)CCC3)C1` (stereo unspecified), the inhibition was 3.9% (inactive).

Take `[O-][n+]1c2c(nn1-c1ccc(Cl)c(Cl)c1)-c1nonc1CC2`: the inhibition was 5.8% (inactive).

Turning to `CCOc1c(Cl)cc(/C=N/O)cc1OC`, the inhibition was 1.3% (inactive).

In the case of `CN1CCN(c2ccc(NC(=O)c3ccc4c(c3)OCCO4)cc2Cl)CC1`, the inhibition was -19.1% (inactive).

For `CCN(/N=C/c1ccc(N(C)C)cc1)c1nc2ccccc2[nH]1`, the inhibition was 1.9% (inactive).

On to `O=C(NCCCn1ccnc1)C(=O)c1cn(CC(=O)N2CCCCCC2)c2ccccc12`, for which the inhibition was 6.5% (inactive).

For `O=C(CCc1ccccc1)NCCc1cccs1`, the inhibition was 4.7% (inactive).

Take `Cc1nc(CNS(=O)(=O)c2ccc(Oc3ccccc3)cc2)cs1`: the inhibition is 54% (active).

In the case of `Cc1ccc(Nc2ccccc2N)cc1`, the inhibition was 69.5% (active).

As for `O=C(c1cc(=O)c2ccccc2o1)N1CCN(c2ccccc2)CC1`, the inhibition is 4.4% (inactive).

Turning to `COc1ccc(S(=O)(=O)Nc2ccc3oc(C)c(C(C)=O)c3c2)cc1`, the inhibition was 46% (active).

For `Clc1cccc(-c2nc(NCC3CCCO3)c3ccccc3n2)c1` (stereo unspecified), the inhibition is 15.5% (inactive).

As to `CN(C)C(CNC(=O)c1cccc(C#N)c1)c1ccco1` (stereo unspecified), the inhibition was 5.3% (inactive).

`COc1cccc(/C=C/C(=O)Nc2ccc3c(c2)OCCO3)c1`: the inhibition was 30.9% (inactive).

Regarding `C=CCn1nc(-c2ccccc2)c2c(C)onc2c1=O`, the inhibition was 1.6% (inactive).

In the case of `O=C(Nc1cccc(S(=O)(=O)N2CCCCC2)c1)c1ccc2c(c1)OCO2`, the inhibition is 11.4% (inactive).

With `Cn1c(CN2CCOCC2)nc2cc(NC(=O)c3ccc(Cl)cc3)ccc21`, the inhibition is 66.2% (active).

`Cc1ccc(CC2CC(=O)N(c3nc(C)cc(C)n3)C2=O)cc1` (stereo unspecified): the inhibition is -0.9% (inactive).

As for `COc1ccc(C2=Nc3cc(C)ccc3OC2)cc1`, the inhibition is 66.7% (active).

Turning to `CC(Sc1nncn1C)C(=O)Nc1cc(C(F)(F)F)ccc1N1CCOCC1` (stereo unspecified), the inhibition is 0.4% (inactive).

As for `O=C(COC(=O)C1CC2C=CC1C2)Nc1ccccc1` (stereo unspecified), the inhibition is 1% (inactive).

Take `Cc1cc(NC(=O)CN2C(=O)NC(C)(CCc3ccccc3)C2=O)no1` (stereo unspecified): the inhibition is -5.6% (inactive).

In the case of `O=S(=O)(NC1CC1)c1ccc2c3c(cccc13)CC2`, the inhibition was 11.9% (inactive).

`COc1ccc(C(=O)Nc2nncs2)c(OC)c1`: the inhibition is 8.6% (inactive).

Regarding `CCCOC(=O)c1[nH]c2c(c1C)C(=O)CC(c1cc(OC)c(OC)c(OC)c1)C2` (stereo unspecified), the inhibition was 47.1% (active).

As to `Cc1ccc(Cn2ccc(NC(=O)c3cc(C(C)C)on3)n2)cc1`, the inhibition is 15.3% (inactive).

Regarding `Cc1ccc(-n2c(SCC(=O)N/N=C/C=C/c3ccccc3[N+](=O)[O-])nc3ccccc3c2=O)cc1`, the inhibition is 1.3% (inactive).

On to `CCCCOc1ccc(-c2nnc(-c3ccco3)o2)cc1`, for which the inhibition was 51.7% (active).

Regarding `Cc1cccc(C(=O)N2CCCN(C(=O)c3cccc(C)c3)CC2)c1`, the inhibition is 3.3% (inactive).

On to `COc1ccc(C2=NOC3(CC(=O)N(c4ccc(C)cc4)C3=O)C2)cc1` (stereo unspecified), for which the inhibition was 0% (inactive).

`Cc1ccc(NC(=O)Cn2nc(C)c3ccccc3c2=O)c(C)c1`: the inhibition was 9.7% (inactive).

With `O=C1N/C(=C/c2cccs2)C(=O)N1Cc1ccc(F)cc1`, the inhibition is -0.7% (inactive).

Take `O=C(Nc1nc(-c2ccc3c(c2)OCO3)cs1)c1ccncc1`: the inhibition was 64.6% (active).

Regarding `O=c1[nH]oc(O)c1-c1ncc(C(F)(F)F)cc1Cl`, the inhibition was -6.5% (inactive).

As for `CN(/C(=N/S(=O)(=O)c1cccs1)c1ccccc1)c1ccc(O)cc1`, the inhibition is -3.2% (inactive).

`CCn1c(/C=C/c2ccc([N+](=O)[O-])o2)nc2ccccc2c1=O`: the inhibition was 25.7% (inactive).

Take `S=c1nc(C23CC4CC(CC(C4)C2)C3)nc2sccn12`: the inhibition was 10% (inactive).

For `CCOc1ccc(-c2nnc(-c3ccco3)o2)cc1`, the inhibition was 77.6% (active).

Consider `Cc1ccc2cc3cc(C(=O)N4CCCCCC4)oc3nc2c1`, for which the inhibition is 48.7% (active).

As for `CCCCCCn1c(CN2CCCCC2)nc2c1c(=O)n(C)c(=O)n2C`, the inhibition was -8.1% (inactive).

Consider `Cc1ccc(NC(=O)Nc2ccccc2)c(Br)c1`, for which the inhibition was 16.3% (inactive).

For `Cc1csc(=Nc2ccccc2)n1CCO`, the inhibition was 5.8% (inactive).

With `N#Cc1nc(COc2ccc(-c3ccccc3)cc2)oc1NCc1cccnc1`, the inhibition is 45.2% (active).

Consider `O=C(c1ccccc1)c1ccc(OCC(O)CN2CCCC2)cc1` (stereo unspecified), for which the inhibition was -2.9% (inactive).

For `C1CC1Cc1noc(CN2CCN(CC3CC3)CC2)n1`, the inhibition is 2.5% (inactive).

For the compound `CCCN(CC(=O)Nc1ccccc1C)C(=O)c1cc(=O)[nH]c2ccccc12`, the inhibition was 3.5% (inactive).

On to `O=C(O)CSCC(=O)Nc1ccc(C(F)(F)F)cc1`, for which the inhibition was 6.5% (inactive).

Take `Cc1ccc(-c2csc(NC(=O)Cc3cccs3)n2)cc1C`: the inhibition is 12.1% (inactive).

Regarding `Cc1cccc(NC(=O)c2cc([N+](=O)[O-])ccc2N2CCN(C)CC2)c1`, the inhibition was 6.2% (inactive).

With `Cc1nc2cc(NC(=O)NC3CC3)ccc2n1C`, the inhibition is 7.5% (inactive).

On to `CCc1c(C)nc2c(OC)cccc2c1Cl`, for which the inhibition was 3.4% (inactive).

With `Cn1c(N)c(C(=O)COC(=O)/C=C/c2ccc(OC(F)F)cc2)c(=O)n(C)c1=O`, the inhibition was 26.3% (inactive).

For the compound `Fc1ccc2[nH]c3c(N4CCSCC4)ncnc3c2c1`, the inhibition is 22.8% (inactive).

Consider `Cc1ccccc1-n1nc(SCC(=O)O)sc1=S`, for which the inhibition was 3.4% (inactive).

As to `CN(CC(=O)Nc1cccc(F)c1)CC(=O)Nc1cccc([N+](=O)[O-])c1`, the inhibition is -4.2% (inactive).

With `O=C(O)CCC(=O)Nc1nc2ccc([N+](=O)[O-])cc2s1`, the inhibition is 13.9% (inactive).

As to `CCn1c(NC(=O)c2nn(C)cc2Br)nc2ccccc21`, the inhibition is 5.2% (inactive).

Regarding `CSCCNCc1cn(-c2ccc(F)cc2F)nc1-c1ccccc1C`, the inhibition was 0.4% (inactive).

For `CC(C)(CNC(=O)c1ccc(Cl)c(S(=O)(=O)N2CCc3ccccc3C2)c1)N1CCOCC1`, the inhibition is 49.5% (active).

Consider `CC(=O)NCCc1nc2cc(NC(=O)c3ccccc3)ccc2n1C`, for which the inhibition is 15.8% (inactive).

As for `Cc1ccc(OCC(=O)Nc2ccc(S(=O)(=O)Nc3ccccn3)cc2)cc1`, the inhibition was 4.3% (inactive).

As to `COc1ccc(-c2noc(-c3cccc(OC)c3OC)n2)cc1OC`, the inhibition is 9.5% (inactive).

On to `Cc1ccnc(NC(=O)C(C)N2C(=O)c3ccccc3C2=O)c1` (stereo unspecified), for which the inhibition was 1.4% (inactive).

Consider `O=C(/C=C\NCC(=O)c1ccccc1)c1ccccc1`, for which the inhibition is 22.1% (inactive).

Take `c1csc(-c2nc(-c3ccncc3)no2)c1`: the inhibition is 16.8% (inactive).

As for `O=C(Cn1cnc2ccccc21)N/N=C/c1ccco1`, the inhibition is 1.9% (inactive).

On to `O=[N+]([O-])c1cc(S(=O)(=O)N2CCCC2)ccc1NN=C1CCCC1`, for which the inhibition is 8.3% (inactive).

With `CC1CCCN(S(=O)(=O)c2ccc(N(C(=O)c3cnccn3)C(C(=O)NC3CCCCC3)c3cccs3)cc2)C1` (stereo unspecified), the inhibition is 5.3% (inactive).

For `Cc1csc(SCC(=O)Nc2sccc2C#N)n1`, the inhibition was 44.3% (active).

`COc1ccc(-n2ncc3c(N4CCc5ccccc54)ncnc32)cc1`: the inhibition is 2.3% (inactive).

For the compound `O=C(c1cn(-c2ccccc2)nc1-c1cc2ccccc2oc1=O)N1CCOCC1`, the inhibition is 11.6% (inactive).

Turning to `O=C(O)c1ccc(N/N=C/c2ccc3ncccc3c2)cc1`, the inhibition is 69.5% (active).

Take `CCCCn1c(N)c(N(CC)C(=O)/C=C/c2ccco2)c(=O)[nH]c1=O`: the inhibition is -5.6% (inactive).

For `COc1cc(SC)ccc1C(=O)Nc1nc(C)cs1`, the inhibition was 111% (active).

For `O=C(C/C(=N\NC(=O)c1ccccc1Br)C(F)(F)F)c1cccs1`, the inhibition is -8.2% (inactive).

Consider `COC(=O)COc1ccc(S(=O)(=O)Nc2ccc(NC(C)=O)cc2)cc1`, for which the inhibition is -2% (inactive).

Regarding `OCCC1CN(Cc2ccc(Oc3ncccn3)cc2)CCN1CCc1ccccc1` (stereo unspecified), the inhibition was 4.1% (inactive).

On to `O=c1cc(CSc2ccc(Cl)cc2)nc(N2CCOCC2)[nH]1`, for which the inhibition is -7.4% (inactive).

In the case of `CN(C)CCOCCOc1ccc(Cl)c2ccccc12`, the inhibition is 9.5% (inactive).

On to `CCC(=O)c1ccc(OCC(O)Cn2nc(C)c(C(C)=O)c2C)cc1` (stereo unspecified), for which the inhibition is 22.7% (inactive).

As for `C(=N\Nc1ccc2ccccc2n1)/c1ccc2c(c1)OCO2`, the inhibition was 91.2% (active).
